# Unmarked numbers belong to inactive results. Active and inactive are the calls of the source. Cut-off read from the data, not from the text of the source: active = fold change permeability below about 0.7 or above about 1.3; inactive = in between.
# Assay: modulators of brain endothelial barrier permeability, primary screen, cell-based, FITC-avidin fluorescence, HTS (AID 1963498); note: test concentration not given here
# Settings: actives lie on both sides
row,Structure (SMILES),fold change permeability
1,Cc1ccccc1C(OCCN(C)C)c1ccccc1 (centres undefined),1
2,CC(C)[C@H]1c2ccc(F)cc2CC[C@@]1(CCN(C)CCCc1nc2ccccc2[nH]1)OC(=O)C1CC1,1.3 (active)
3,CCCCCCCC/C=C\CCCCCCCC(=O)NCCO,1.2
4,O=C1NC(=O)C(Cc2ccc3cc(OCc4ccccc4F)ccc3c2)S1 (centres undefined),1.3 (active)
5,Cc1ccc(C2Nc3ccccc3C(=O)N2c2ccccc2)s1 (centres undefined),1.3 (active)
6,N[C@H](CCCP(=O)(O)O)C(=O)O,1.3 (active)
7,Cn1cc(C2=C(c3ccc(Cl)cc3Cl)C(=O)NC2=O)c2ccccc21,3.6 (active)
8,CC(C)C(=O)Nc1n[nH]c2cc(-c3cccc(NS(=O)(=O)C4CC4)c3)ccc12,1.2
9,O=C(O)CCc1ccc(-c2ccc(Br)cc2)n1-c1ccccc1C(F)(F)F,1.2
10,N=C(N)N1CCc2ccccc2C1,1.3 (active)
11,CN(C)CCCC1(c2ccc(F)cc2)OCc2cc(C#N)ccc21 (centres undefined),0.9
12,CC(C)(C)c1ccc(CN2CCN(C(c3ccccc3)c3ccc(Cl)cc3)CC2)cc1 (centres undefined),1.6 (active)
13,N[C@@H](Cc1ccc(F)cc1)C(=O)O,0.8
14,COCCOC(=O)C1=C(C)NC(C)=C(C(=O)OC/C=C/c2ccccc2)C1c1cccc([N+](=O)[O-])c1 (centres undefined),1.2
15,CC1(C)CO[C@@H](CC(=O)O)CN1,1.2
16,O=C(O)c1cccnc1C(=O)O,1.1
17,Cc1cccc(C#Cc2ccccc2)n1,0.9
18,COc1cc2c(cc1-c1c(C)noc1C)ncc1[nH]c(=O)n([C@H](C)c3ccccn3)c12,1.1
19,CC(=O)OCC1=C(C(=O)O)N2C(=O)[C@@H](NC(=O)Cc3cccs3)[C@H]2SC1,0.8
20,COCCOC(=O)C1=C(C)NC(C)=C(C(=O)OC(C)C)C1c1cccc([N+](=O)[O-])c1 (centres undefined),0.7 (active)

row,Structure (SMILES),fold change permeability
1,CC(=O)O[C@H]1Cc2ccccc2N(C(N)=O)c2ccccc21,1.8 (active)
2,COc1cc(O)c(C)c(O)c1C(=O)CCc1ccccc1,1.8 (active)
3,O=c1c2ccccc2[nH]c(=S)n1CCN1CCC(=C(c2ccc(F)cc2)c2ccc(F)cc2)CC1,1.6 (active)
4,O=C(Nc1ccccc1)c1cc([N+](=O)[O-])ccc1Cl,1.5 (active)
5,NCCc1cnc[nH]1,1.3 (active)
6,CN(C)c1cc2c(Nc3ccc4c(cnn4Cc4ccccc4)c3)ncnc2cn1,3.5 (active)
7,CN(C)c1ccc(NCc2ccccn2)cc1,1.5 (active)
8,Cc1ccc(C(=O)Nc2sc(Nc3ccccc3)nc2C(N)=O)cc1,1.3 (active)
9,CC[C@H]1OC(=O)[C@H](C)C(=O)[C@H](C)[C@@H](O[C@@H]2O[C@H](C)C[C@H](N(C)C)[C@H]2O)[C@](C)(OC)C[C@@H](C)C(=O)[C@H](C)[C@H]2N(CCCCn3cnc(-c4cccnc4)c3)C(=O)O[C@]12C,0.7 (active)
10,O=c1[nH]cc(F)c(=O)[nH]1,0.8
11,Clc1ccc(Cn2c(CN3CCCC3)nc3ccccc32)cc1,1.2
12,NC(N)=NC(N)=Nc1cccc(Cl)c1,1.2
13,CC(C)C[C@H]1C(=O)N2CCC[C@H]2[C@]2(O)O[C@](NC(=O)[C@@H]3C=C4c5cccc6[nH]c(Br)c(c56)C[C@H]4N(C)C3)(C(C)C)C(=O)N12,1.1
14,COC(=O)[C@@H](N)Cc1ccc(O)c(O)c1,1
15,COc1cccc(OC)c1OCCNCC1COc2ccccc2O1 (centres undefined),1.3 (active)
16,OCCN1CCN(CC/C=C2/c3ccccc3Sc3ccc(C(F)(F)F)cc32)CC1,1.2
17,N#Cc1cc([N+](=O)[O-])c2sc(C(N)=O)[n+]([O-])c2c1,1.3 (active)
18,NC(=O)c1ccc(OCCCN2C[C@H]3CCC[C@H]3C2)cc1,0.8
19,COc1cc2c(cc1OC)C1CC(=O)C(CC(C)C)CN1CC2 (centres undefined),0.7 (active)
